# Shown is part of a subset that was picked to be rich in the strongest signals.
# Experiments:
# Assay in all cases: glycan array binding signal (z-score within array); higher = stronger binding
# Settings in all cases: glycan notation: IUPAC condensed, linker removed
# [1] = molecular target: Fuc(a1-2)Gal(b1-3)[Fuc(a1-4)]GlcNAc(b1-2)Man(a1-3)[Fuc(a1-2)Gal(b1-3)[Fuc(a1-4)]GlcNAc(b1-2)Man(a1-3)]Man(b1-4)GlcNAc(b1-4)GlcNAc
# Summary of the method: (§1)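 The Consortium for Functional Glycomics database supplied 3228 glycan arrays, of which those lacking an available protein sequence were dropped. The binding signal, a within-array Z-score, was averaged across arrays of the same protein sequence and across linkers. Negative scores can be read as non-binding.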
# [2] = molecular target: Fuc(a1-2)[Gal(a1-3)]Gal(b1-4)GlcNAc(b1-3)GalNAc
# Summary of the method: as §1
# [3] = molecular target: Fuc(a1-2)[Gal(a1-3)]Gal(b1-4)GlcNAc(b1-6)GalNAc
# Summary of the method: as §1
# [4] = molecular target: Fuc(a1-2)[Gal(a1-4)]Gal(b1-4)GlcNAc
# Summary of the method: as §1
# [5] = molecular target: Fuc(a1-2)[GalNAc(a1-3)]Gal(b1-3)GlcNAc(b1-2)Man(a1-3)[Fuc(a1-2)[GalNAc(a1-3)]Gal(b1-3)GlcNAc(b1-2)Man(a1-6)]Man(b1-4)GlcNAc(b1-4)[Fuc(a1-6)]GlcNAc
# Summary of the method: as §1
# [6] = molecular target: Fuc(a1-2)[GalNAc(a1-3)]Gal(b1-4)[Fuc(a1-3)]GlcNAc(b1-3)GalNAc
# Summary of the method: as §1
# [7] = molecular target: Fuc(a1-3)[Gal(b1-4)]GlcNAc(b1-3)Gal(b1-3)[Fuc(a1-4)]GlcNAc
# Summary of the method: as §1
# [8] = molecular target: Fuc(a1-3)[Gal(b1-4)]GlcNAc(b1-3)Gal(b1-4)[Fuc(a1-3)]GlcNAc(b1-3)Gal(b1-4)[Fuc(a1-3)]GlcNAc
# Summary of the method: as §1
# [9] = molecular target: Fuc(a1-3)[Gal3S(b1-4)]GlcNAc6S
# Summary of the method: as §1
# Fuc(a1-4)GlcNAc = molecular target: Fuc(a1-4)GlcNAc
# Summary of the method: as §1
# Gal(a1-3)Gal(b1-4)GlcNAc = molecular target: Gal(a1-3)Gal(b1-4)GlcNAc
# Summary of the method: as §1
# [10] = molecular target: Gal(a1-4)Gal(b1-3)GlcNAc(b1-2)Man(a1-3)[Gal(a1-4)Gal(b1-3)GlcNAc(b1-2)Man(a1-6)]Man(b1-4)GlcNAc(b1-4)GlcNAc
# Summary of the method: as §1
# Gal(b1-3)Gal(b1-4)GlcNAc = molecular target: Gal(b1-3)Gal(b1-4)GlcNAc
# Summary of the method: as §1
# Gal(b1-3)GalNAc(b1-3)Gal = molecular target: Gal(b1-3)GalNAc(b1-3)Gal
# Summary of the method: as §1
# [11] = molecular target: Gal(b1-3)GalNAc(b1-4)Gal(b1-4)Glc
# Summary of the method: as §1
# [12] = molecular target: Gal(b1-3)GlcNAc(b1-3)Gal(b1-4)Glc
# Summary of the method: as §1
# [13] = molecular target: Gal(b1-3)GlcNAc(b1-3)Gal(b1-4)GlcNAc
# Summary of the method: as §1
# [14] = molecular target: Gal(b1-3)GlcNAc(b1-3)Gal(b1-4)GlcNAc(b1-2)Man(a1-3)[Gal(b1-3)GlcNAc(b1-3)Gal(b1-4)GlcNAc(b1-2)Man(a1-6)]Man(b1-4)GlcNAc(b1-4)GlcNAc
# Summary of the method: as §1
# [15] = molecular target: Gal(b1-3)GlcNAc(b1-3)Gal(b1-4)GlcNAc(b1-2)[Gal(b1-3)GlcNAc(b1-3)Gal(b1-4)GlcNAc(b1-6)]Man(a1-6)[Gal(b1-3)GlcNAc(b1-3)Gal(b1-4)GlcNAc(b1-2)Man(a1-3)]Man(b1-4)GlcNAc(b1-4)[Fuc(a1-6)]GlcNAc
# Summary of the method: as §1
# [16] = molecular target: Gal(b1-3)GlcNAc(b1-3)Gal(b1-4)GlcNAc(b1-3)Gal(b1-4)GlcNAc(b1-2)[Gal(b1-3)GlcNAc(b1-3)Gal(b1-4)GlcNAc(b1-3)Gal(b1-4)GlcNAc(b1-6)]Man(a1-6)[Gal(b1-3)GlcNAc(b1-3)Gal(b1-4)GlcNAc(b1-3)Gal(b1-4)GlcNAc(b1-2)Man(a1-3)]Man(b1-4)GlcNAc(b1-4)[Fuc(a1-6)]GlcNAc
# Summary of the method: as §1
# [17] = molecular target: Gal(b1-3)GlcNAc(b1-3)Gal(b1-4)GlcNAc(b1-6)[Gal(b1-3)GlcNAc(b1-3)]Gal(b1-4)Glc
# Summary of the method: as §1
# Gal(b1-3)GlcNAc6S = molecular target: Gal(b1-3)GlcNAc6S
# Summary of the method: as §1
# [18] = molecular target: Gal(b1-3)[Fuc(a1-4)]GlcNAc(b1-3)Gal(b1-3)[Fuc(a1-4)]GlcNAc
# Summary of the method: as §1
# [19] = molecular target: Gal(b1-3)[Neu5Ac(a2-6)]GlcNAc(b1-4)Gal(b1-4)Glc
# Summary of the method: as §1
# [20] = molecular target: Gal(b1-4)GlcNAc(b1-2)Man(a1-3)[Man(a1-6)]Man(b1-4)GlcNAc(b1-4)GlcNAc
# Summary of the method: as §1
# [21] = molecular target: Gal(b1-4)GlcNAc(b1-2)[Gal(b1-4)GlcNAc(b1-4)]Man(a1-3)[Gal(b1-4)GlcNAc(b1-2)[Gal(b1-4)GlcNAc(b1-6)]Man(a1-6)]Man(b1-4)GlcNAc(b1-4)GlcNAc
# Summary of the method: as §1
binder,measurement,setting,value
B160 (Bifidobacterium sp) (protein) MVSHNKRIVAALAAVAAMGIGLAGCGGSDTAGDTKSGSDGGVVNITYMHRLPDSEGMTLVNDIVAKWNKEHPNIQVKATKFDGNAADMIKKLETDVKAGNAPDLAQVGYAEVPEVFTKGLLQDVTDEAAKYKDDFASGPFALMQVDGKTYGLPQDTGPLTYFYNAAEFEKLGITVPKTADELIETAKKTAAQGKYIMTFTPDEAMMMMSGQAGASGPWYKVDGNSWVVNTQTKGSKAVADVYQQLIDNKAALTNPRWDASFDNSIQSGQLIGTVAAAWEAPLFIDSAGGTGAGEWKVTQLGDWFGNGTKTGANGGSGVAVLKGSKHPAEAMEFLDWFNTQVDDLVSQGLVVAATTADAKTPQKWSDYFSGQDVMAEFKTANDNMGDFTYMPGFSAVGAAMKQTAAKAADGSAKVSDVFDTAQKTSVDTLKNLGLSVKE,glycan array binding signal (z-score),[1],-0.134
same,glycan array binding signal (z-score),[2],-0.168
same,glycan array binding signal (z-score),[3],-0.163
same,glycan array binding signal (z-score),[4],-0.15
same,glycan array binding signal (z-score),[5],-0.126
same,glycan array binding signal (z-score),[6],-0.135
same,glycan array binding signal (z-score),[7],-0.164
same,glycan array binding signal (z-score),[8],-0.14
same,glycan array binding signal (z-score),[9],-0.145
same,glycan array binding signal (z-score),Fuc(a1-4)GlcNAc,-0.176
same,glycan array binding signal (z-score),Gal(a1-3)Gal(b1-4)GlcNAc,-0.166
same,glycan array binding signal (z-score),[10],-0.093
same,glycan array binding signal (z-score),Gal(b1-3)Gal(b1-4)GlcNAc,11.7
same,glycan array binding signal (z-score),Gal(b1-3)GalNAc(b1-3)Gal,6.25
same,glycan array binding signal (z-score),[11],8.55
same,glycan array binding signal (z-score),[12],4.36
same,glycan array binding signal (z-score),[13],4.98
same,glycan array binding signal (z-score),[14],5.11
same,glycan array binding signal (z-score),[15],8.35
same,glycan array binding signal (z-score),[16],6.21
same,glycan array binding signal (z-score),[17],5.45
same,glycan array binding signal (z-score),Gal(b1-3)GlcNAc6S,6.55
same,glycan array binding signal (z-score),[18],-0.141
same,glycan array binding signal (z-score),[19],6.71
same,glycan array binding signal (z-score),[20],-0.176
same,glycan array binding signal (z-score),[21],-0.18
